Each structure is given as a SMILES string. Calls of active or inactive are those of the source.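 How the source made its calls, unless noted: active means inhibition above 20% together with a positive visual image hit; inconclusive means visual image hit but inhibition not above 20%; inactive means no visual image hit.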

Consider 40 compounds from PubChem BioAssay.

One assay can be described thus: inhibitors of TNFa-induced NFkB p65 translocation, primary screen, imaging, HUVEC, MLSMR starter and 10KST1 sets (AID 438).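 Further: compound added about 3h40 before a 20 min TNFalpha stimulation.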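 On inhibition: signal is the nuclear over cytoplasmic p65 intensity ratio per well.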 As to conditions: HUVEC TNFa-induced p65 nuclear translocation; cell count: measured here: nuclei count (cytotoxicity indicator), at 2.08 µM; inhibition: at 2 µM, stronger effect = higher value, 0% TNFa-plus-vehicle, 100% no-TNFa wells.
In general, inhibition refers to the relative decrease from the control value, in per cent. `Cc1ccc(NC2=NC(c3ccccc3)n3c(nc(C)cc3=O)N2)cc1` (stereo not given): the cell count was found to be 568 and the inhibition was -5.6% (inactive).

`CC(C)NC(=O)NC(=O)COc1cccc2c1OC(C)(C)C2`: the inhibition is -10.1% (inactive) and the cell count was 749.

On to `COCCOc1nc2ccccc2nc1C`, for which the cell count was determined as 351 and the inhibition is 5.2% (inactive).

For the compound `O=C(CSc1nnc2scc(-c3ccccc3)n12)N1CCN(Cc2ccccc2)CC1`, the cell count amounted to 703 and the inhibition is -24.5% (inactive).

For the compound `CN1CCCN(C(=O)c2cc(=O)[nH]c3ccccc23)c2nc3ccccc3nc21`, the inhibition is -0.6% (inactive) and the cell count amounted to 369.

On to `CCOc1ccc(OCC)c(NC(=O)C2CCN(S(=O)(=O)c3cnc[nH]3)CC2)c1`, for which the inhibition was -1.3% (inactive) and the cell count came out at 377.

`CC(=O)Nc1cccc(NC(=O)CSc2nnnn2C(C)C)c1`: the cell count was determined as 638 and the inhibition was 1.6% (inactive).

With `CCc1ccc2oc(-c3cc(N)ccc3Cl)nc2c1`, the cell count came to 563 and the inhibition is -33.7% (inactive).

As for `CC(C)CCn1c(SCC#N)nc2c(sc3ccccc32)c1=O`, the cell count came to 718 and the inhibition was -3.6% (inactive).

Turning to `O=c1c2c(nc3nc(COc4ccccc4)[nH]n13)CCC2`, the inhibition is 5.6% (inactive) and the cell count amounted to 305.

With `CCCCC(=O)Nc1nn(CCC)c2nc3ccccc3cc12`, the inhibition is 4.2% (inactive) and the cell count stood at 363.

As to `COc1nc2ccc(C)cc2cc1-c1noc(-c2cccnc2)n1`, the cell count came out at 243 and the inhibition was -0.9% (inactive).

In the case of `O=C(NC1CCCc2ccccc21)C1CCN(S(=O)(=O)c2cnc[nH]2)CC1` (stereo not given), the cell count came out at 529 and the inhibition was -10.3% (inactive).

Turning to `CCn1cc(C2=NOC(C(=O)Nc3cc(C)nn3-c3ccccc3)C2)c(C)n1` (stereo not given), the cell count worked out at 542 and the inhibition is -3.4% (inactive).

Regarding `CC(C)CC(c1nnnn1C1CCCC1)N1CCN(c2ccccc2F)CC1` (stereo not given), the cell count was 384 and the inhibition is -3.6% (inactive).

As for `Cc1cc2c(s1)c1cnn(CC(=O)NCCc3ccccc3)c(=O)c1n2C`, the cell count worked out at 279 and the inhibition was 17.5% (inactive).

For the compound `CN(C(=O)CSc1nc2c(c(=O)[nH]1)CCCC2)C1CCCCC1`, the cell count was 820 and the inhibition is -0.9% (inactive).

As to `CCc1cc2c(NCCC(=O)O)ncnc2s1`, the cell count amounted to 507 and the inhibition was 15.8% (inactive).

In the case of `CC(C)(C)C(=O)Oc1cc(N)n(S(=O)(=O)c2ccccc2)n1`, the inhibition is -0.3% (inactive) and the cell count was determined as 228.

Regarding `CC(C)CCNC(=O)NC(=O)CSc1nnc(-c2ccccc2Br)o1`, the cell count came to 538 and the inhibition is -16.6% (inactive).

Consider `O=C1c2cccnc2C(O)N1Cc1ccc(F)cc1` (stereo not given), for which the inhibition is 1.1% (inactive) and the cell count amounted to 375.

As for `Cc1cccn2c(=O)c3cc(C#N)c(=O)n(CCCN4CCOCC4)c3nc12`, the inhibition was 1% (inactive) and the cell count was 519.

Take `Nc1cc(C(=O)O)ccc1Nc1ccccc1`: the cell count was determined as 423 and the inhibition is -9.8% (inactive).

As for `CCn1c(Cc2ccc(OC)cc2)nnc1SCC(=O)Nc1cccc(C(=O)OC)c1`, the cell count came out at 433 and the inhibition was 6% (inactive).

With `COCCNC(=O)c1ccc2c(c1)nc(C)n2-c1cccc(F)c1`, the inhibition was 19.4% (inactive) and the cell count turned out to be 292.

In the case of `Cc1ccc2cc(CN(CC(C)C)C(=O)C3CCCO3)c(=O)[nH]c2c1` (stereo not given), the inhibition was 6.3% (inactive) and the cell count was 510.

For the compound `CCn1c(=S)sc2nc(C)sc21`, the inhibition is 1.3% (inactive) and the cell count is 266.

Turning to `O=C(OCCCN1C(=O)c2ccccc2C1=O)c1ccco1`, the cell count stood at 643 and the inhibition is -2.2% (inactive).

On to `Cc1ccc(-c2nn(C)c(=O)c3ccccc23)cc1S(=O)(=O)N1CCOCC1`, for which the inhibition is -10.5% (inactive) and the cell count is 595.

Consider `OCc1nc2ccccc2n1CC(O)Cn1ccc2ccccc21` (stereo not given), for which the inhibition was 2.9% (inactive) and the cell count came out at 463.

Turning to `O=C(c1cnsn1)N1CCN(c2ccccn2)CC1`, the cell count was determined as 277 and the inhibition is 9.3% (inactive).

For the compound `Cc1ccccc1CSCC(=O)c1c(N)n(C)c(=O)n(C)c1=O`, the cell count is 395 and the inhibition was 2.8% (inactive).

Turning to `CCC(=O)N1CCc2cc(OC)c(OC)cc2C1COc1ccc(C(=O)OC)cc1` (stereo not given), the inhibition was -20.4% (inactive) and the cell count is 767.

Take `O=C(Cn1nnc(-c2cccc(C(F)(F)F)c2)n1)NC(=O)NCc1ccco1`: the cell count came out at 323 and the inhibition is 19.4% (inactive).

On to `CCN(CC)S(=O)(=O)c1ccc(C(=O)Oc2ccc3c(c2)OCO3)cc1`, for which the inhibition is -8.9% (inactive) and the cell count is 603.

Take `COc1ccccc1NC(=O)c1ccc(NC(=O)CSc2nnnn2C)cc1`: the cell count turned out to be 253 and the inhibition is -3.2% (inactive).

Consider `CCOc1ccc(NC(=O)CN(C)S(=O)(=O)c2cccs2)cc1`, for which the inhibition is -12% (inactive) and the cell count stood at 650.

For `COc1ccc(-n2c(SCC(=O)Nc3ccc(C(=O)O)cc3)nnc2-c2cccs2)cc1`, the cell count worked out at 443 and the inhibition is 2.8% (inactive).

`COc1cccc2cc(C(=O)Nc3cccnc3N3CCOCC3)c(=O)oc12`: the cell count is 348 and the inhibition was -10.5% (inactive).

Take `COc1cc(NC(=O)c2cc(-n3cnnc3)ccc2Cl)cc(OC)c1`: the cell count stood at 224 and the inhibition was -8.1% (inactive).

The next assay can be described thus: inhibitors of mutant huntingtin aggregation, primary screen, imaging, exon1htt(103Q)mCFP cells, high-content imaging (AID 483;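 active means visual image review flags a hit and inhibition of aggregation exceeds 20%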;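 further: compound exposure lasted 3 days before fixation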;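 on nuclei count: percent of the per-plate median nuclei count of sample wells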). As to conditions: exon1htt(103Q)mCFP cell line, aggregate imaging, at 2 µM; inhibition of aggregation: stronger effect = higher value; nuclei count: measured here: cell count, toxicity.
Consider `Cc1ccc(NC2=NC(c3ccccc3)n3c(nc(C)cc3=O)N2)cc1` (stereo not given), for which the inhibition of aggregation is -4.2% (inactive) and the nuclei count was 89.6%.

Regarding `CC(C)NC(=O)NC(=O)COc1cccc2c1OC(C)(C)C2`, the inhibition of aggregation was -13.5% (inactive) and the nuclei count is 105%.

Regarding `COCCOc1nc2ccccc2nc1C`, the nuclei count came out at 87.8% and the inhibition of aggregation was 8.5% (inactive).

As for `O=C(CSc1nnc2scc(-c3ccccc3)n12)N1CCN(Cc2ccccc2)CC1`, the nuclei count turned out to be 110% and the inhibition of aggregation was 6.5% (inactive).

For `CN1CCCN(C(=O)c2cc(=O)[nH]c3ccccc23)c2nc3ccccc3nc21`, the inhibition of aggregation is 5.4% (inactive) and the nuclei count was 101%.

Regarding `CCOc1ccc(OCC)c(NC(=O)C2CCN(S(=O)(=O)c3cnc[nH]3)CC2)c1`, the nuclei count worked out at 101% and the inhibition of aggregation is -15.6% (inactive).

Take `CC(=O)Nc1cccc(NC(=O)CSc2nnnn2C(C)C)c1`: the nuclei count is 62.3% and the inhibition of aggregation is 13.7% (inactive).

As for `CCc1ccc2oc(-c3cc(N)ccc3Cl)nc2c1`, the nuclei count turned out to be 98.1% and the inhibition of aggregation was 3% (inactive).

With `CC(C)CCn1c(SCC#N)nc2c(sc3ccccc32)c1=O`, the inhibition of aggregation is 0.6% (inactive) and the nuclei count was 117%.

With `O=c1c2c(nc3nc(COc4ccccc4)[nH]n13)CCC2`, the nuclei count came to 100% and the inhibition of aggregation was 19.9% (inactive).

For the compound `CCCCC(=O)Nc1nn(CCC)c2nc3ccccc3cc12`, the inhibition of aggregation was -14.8% (inactive) and the nuclei count amounted to 108%.

Regarding `COc1nc2ccc(C)cc2cc1-c1noc(-c2cccnc2)n1`, the nuclei count was determined as 62.9% and the inhibition of aggregation was 3.8% (inactive).

On to `O=C(NC1CCCc2ccccc21)C1CCN(S(=O)(=O)c2cnc[nH]2)CC1` (stereo not given), for which the inhibition of aggregation is -6.4% (inactive) and the nuclei count worked out at 98.8%.

In the case of `CCn1cc(C2=NOC(C(=O)Nc3cc(C)nn3-c3ccccc3)C2)c(C)n1` (stereo not given), the inhibition of aggregation is 11.1% (inactive) and the nuclei count stood at 93.2%.

For the compound `CC(C)CC(c1nnnn1C1CCCC1)N1CCN(c2ccccc2F)CC1` (stereo not given), the nuclei count worked out at 91.4% and the inhibition of aggregation was 6.8% (inactive).

In the case of `Cc1cc2c(s1)c1cnn(CC(=O)NCCc3ccccc3)c(=O)c1n2C`, the inhibition of aggregation was -21.4% (inactive) and the nuclei count amounted to 104%.

As for `CN(C(=O)CSc1nc2c(c(=O)[nH]1)CCCC2)C1CCCCC1`, the nuclei count was found to be 117% and the inhibition of aggregation was -33.2% (inactive).

As to `CCc1cc2c(NCCC(=O)O)ncnc2s1`, the inhibition of aggregation was 4.4% (inactive) and the nuclei count was determined as 103%.

In the case of `CC(C)(C)C(=O)Oc1cc(N)n(S(=O)(=O)c2ccccc2)n1`, the nuclei count was found to be 109% and the inhibition of aggregation is -1.1% (inactive).

In the case of `CC(C)CCNC(=O)NC(=O)CSc1nnc(-c2ccccc2Br)o1`, the nuclei count is 104% and the inhibition of aggregation was 2% (inactive).

With `O=C1c2cccnc2C(O)N1Cc1ccc(F)cc1` (stereo not given), the nuclei count turned out to be 118% and the inhibition of aggregation is 13.7% (inactive).

Consider `Cc1cccn2c(=O)c3cc(C#N)c(=O)n(CCCN4CCOCC4)c3nc12`, for which the nuclei count stood at 71.7% and the inhibition of aggregation was 15.5% (inactive).

Take `Nc1cc(C(=O)O)ccc1Nc1ccccc1`: the inhibition of aggregation was 20.7% (inactive) and the nuclei count was 86.5%.

Consider `CCn1c(Cc2ccc(OC)cc2)nnc1SCC(=O)Nc1cccc(C(=O)OC)c1`, for which the nuclei count came to 110% and the inhibition of aggregation is 0.9% (inactive).

Regarding `COCCNC(=O)c1ccc2c(c1)nc(C)n2-c1cccc(F)c1`, the inhibition of aggregation was -2% (inactive) and the nuclei count was 99.8%.

On to `Cc1ccc2cc(CN(CC(C)C)C(=O)C3CCCO3)c(=O)[nH]c2c1` (stereo not given), for which the nuclei count was 90% and the inhibition of aggregation is 12% (inactive).

In the case of `CCn1c(=S)sc2nc(C)sc21`, the nuclei count was 76.2% and the inhibition of aggregation was -4.4% (inactive).

Take `O=C(OCCCN1C(=O)c2ccccc2C1=O)c1ccco1`: the nuclei count is 96.8% and the inhibition of aggregation was 17.8% (inactive).

As to `Cc1ccc(-c2nn(C)c(=O)c3ccccc23)cc1S(=O)(=O)N1CCOCC1`, the nuclei count was 101% and the inhibition of aggregation is -24.4% (inactive).

On to `OCc1nc2ccccc2n1CC(O)Cn1ccc2ccccc21` (stereo not given), for which the inhibition of aggregation was -7.1% (inactive) and the nuclei count was found to be 98.2%.

As to `O=C(c1cnsn1)N1CCN(c2ccccn2)CC1`, the inhibition of aggregation is 4% (inactive) and the nuclei count came out at 82.9%.

Regarding `Cc1ccccc1CSCC(=O)c1c(N)n(C)c(=O)n(C)c1=O`, the nuclei count stood at 96.5% and the inhibition of aggregation is -5.9% (inactive).

`CCC(=O)N1CCc2cc(OC)c(OC)cc2C1COc1ccc(C(=O)OC)cc1` (stereo not given): the inhibition of aggregation is -5.1% (inactive) and the nuclei count stood at 128%.

As to `O=C(Cn1nnc(-c2cccc(C(F)(F)F)c2)n1)NC(=O)NCc1ccco1`, the nuclei count worked out at 100% and the inhibition of aggregation was -17% (inactive).

Regarding `CCN(CC)S(=O)(=O)c1ccc(C(=O)Oc2ccc3c(c2)OCO3)cc1`, the inhibition of aggregation was -5% (inactive) and the nuclei count came to 108%.

Turning to `COc1ccccc1NC(=O)c1ccc(NC(=O)CSc2nnnn2C)cc1`, the inhibition of aggregation was -0.5% (inactive) and the nuclei count was found to be 85.1%.

As to `CCOc1ccc(NC(=O)CN(C)S(=O)(=O)c2cccs2)cc1`, the nuclei count is 104% and the inhibition of aggregation is -4.9% (inactive).

On to `COc1ccc(-n2c(SCC(=O)Nc3ccc(C(=O)O)cc3)nnc2-c2cccs2)cc1`, for which the inhibition of aggregation was -7.1% (inactive) and the nuclei count is 91.6%.

`COc1cccc2cc(C(=O)Nc3cccnc3N3CCOCC3)c(=O)oc12`: the nuclei count worked out at 48.9% and the inhibition of aggregation was -13.5% (inactive).

In the case of `COc1cc(NC(=O)c2cc(-n3cnnc3)ccc2Cl)cc(OC)c1`, the inhibition of aggregation is -12.2% (inactive) and the nuclei count amounted to 97.9%.
